The whole screen tested about 150,000 compounds, of which about 6,500 (4.3%) were called active. About 12% were inconclusive and are not listed. This is one part of a sample in which actives are shown more often than they occur. The call rests on the fitted dose curve; in most records, active means well fitted inhibition curve with a large enough effect (not every such curve was filed as active); inconclusive means small, poorly fitted or top-dose-only effect, or another doubt; inactive means no such curve, though single readings can be large or run the other way.
target: 15-hydroxyprostaglandin dehydrogenase [NAD(+)] (Homo sapiens) (UniProt P15428); assay: qHTS Assay for Inhibitors of HPGD (15-Hydroxyprostaglandin Dehydrogenase); details: purified HPGD, NADH fluorescence kinetic, PGE2 substrate; activity change, negative = inhibition: stronger effect = lower value
In short: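 NADH formation kinetics: reaction with 30 uM PGE2 and 1 mM NAD+ (final), 20 nM enzyme, Tris-HCl pH 8 with Tween 20, after 15 min compound preincubation at room temperature. Fluorescence change, last versus first of five reads.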
On the % scale 0 is the no-effect control and ±100 the full control effect; potency means the concentration at half of the fitted maximal effect.

15-hydroxyprostaglandin dehydrogenase [NAD(+)] (Homo sapiens), sequence (P15428 whole entry, looked up): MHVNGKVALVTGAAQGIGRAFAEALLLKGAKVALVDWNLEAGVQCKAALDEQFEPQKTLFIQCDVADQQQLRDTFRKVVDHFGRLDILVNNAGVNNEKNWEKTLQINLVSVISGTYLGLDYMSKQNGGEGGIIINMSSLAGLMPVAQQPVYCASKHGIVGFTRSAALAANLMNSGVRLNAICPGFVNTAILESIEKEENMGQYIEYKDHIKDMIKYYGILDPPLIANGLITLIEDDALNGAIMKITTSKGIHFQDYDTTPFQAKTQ

Activity change, negative = inhibition, inactive:
C=CC1=C2C=C(C3CC3)N(C(CO)CO)C=C2C(=O)C(C)(OC(=O)c2ccco2)C1=O (stereo not given) -2.61%
CC(CNc1ccc([N+](=O)[O-])c2cccnc12)Nc1c([N+](=O)[O-])cc(C(F)(F)F)cc1[N+](=O)[O-] (stereo not given) -20.4%
CN(C)CCSc1nc(N)c2c3c(sc2n1)COC(C)(C)C3 -15.6%
CN(C)c1ccc(/C=N/N(Cc2ccccc2)c2ccccc2)cc1 -11.9%
O=C(CSc1nnc(-c2cccs2)n1-c1ccccc1)NCc1ccco1 -2.44%
CCCCNC(=O)C1CCC(CNS(=O)(=O)c2ccc(NC(C)=O)cc2)CC1 (stereo not given) -26.6%
O=C(CSc1ccc2nnc(-c3ccccc3)n2n1)N1CCCc2ccccc21 -22.3%
O=C(CS(=O)(=O)Cc1ccccc1)NCC1CCCO1 (stereo not given) -19.1%
Cc1nn(C)c(Oc2ccccc2)c1[N+](=O)[O-] -7.95%
Cc1nc2ccc(C(=O)N3CCN(c4ccccc4)CC3)cc2s1 -2.92%
CCOC(=O)CSc1nc2c(c(=O)n(C)c(=O)n2C)n1Cc1ccccc1F -4.76%
Cc1ccc(NC(=O)CSCC(=O)N2CCOCC2)cc1 2.74%
Cc1ccc(NC(=O)CC2S/C(=N/N=C3\CCCc4ccccc43)NC2=O)cc1 (stereo not given) -13.9%
CCOC(=O)/C=C/C(=O)OCC(=O)NC(c1ccccc1)c1ccccc1 -29.7%
COC(=O)c1cc(C(=O)OC)cc(N2C(=O)CC(N3CCN(c4ccccc4)CC3)C2=O)c1 (stereo not given) -19.8%
COc1ccc(C2C(C#N)=C(/N=C/N3CCOCC3)OC3=C2C(=O)CC(C)(C)C3)cc1OC (stereo not given) -16.4%
O=S(=O)(NCc1ccccn1)c1ccc(F)cc1 -6.74%
O=C(Nc1nc2ccccc2s1)c1ccc2c(c1)OCO2 -20.6%
N=c1c2c3c(sc2ncn1N)CCCCC3 -10.1%
C=CCN1C(=O)C(Cc2ccc(OCC)cc2)SC1=Nc1ccc(C(=O)O)cc1 (stereo not given) -8.9%
CCN(CC)c1ccc(C(=O)N/N=C(\C)c2cccc(OC)c2)cc1 -8.48%
C/C(=N\NC(=O)c1ccccc1C)c1ccc(N2CCOCC2)cc1 -15.3%
O=C(O)c1ccc(/C=N/NC(=O)c2ccc(Br)cc2)cc1 -2.06%
COC(=O)c1c(NC(=O)CN2C(=O)NC(CCc3ccccc3)C2=O)sc2c1CCCCC2 (stereo not given) -23.3%
S=C(NCC1COc2ccccc2O1)Nc1ccc(Br)cc1 (stereo not given) -26.7%
Cc1ccc(C(C)NC(=O)Cn2nc(C)c([N+](=O)[O-])c2C)cc1 (stereo not given) -5.59%
COc1cc2c3c(c1)/C(=C1/SC(=S)NC1=O)C(=O)N3C(C)(C)C=C2C -26.1%
O=C(NC(Nc1nc2ccc([N+](=O)[O-])cc2s1)(C(F)(F)F)C(F)(F)F)c1ccccc1 -5.24%
CCOC(=O)c1nnn(-c2nc(OC)nc(N(C)C)n2)c1-c1ccccc1 -1.76%
Cc1cnc(NC(=O)CSc2nnc(-c3ccccc3)n2Cc2ccccc2)s1 -9.73%
CCC(CC)C(=O)Nc1cccc(C(=O)N2CCCC2)c1 -4.19%
Cc1ccc(S(=O)(=O)N(NC2=NS(=O)(=O)c3ccccc32)C(=O)c2ccccc2)cc1 -7.36%
CC(C)C(=O)Nc1ccc(C(=O)NNC(=O)c2cccs2)cc1 -13.5%
Cc1cc(C(=O)Nc2c(C)nn(Cc3ccccc3)c2C)on1 -12.9%
Cn1cnc(C(F)(F)F)c1-c1ccc([N+](=O)[O-])cc1 -0.963%
CC(O)c1nc2ccccc2n1Cc1ccc([N+](=O)[O-])cc1 (stereo not given) -6.78%
COc1ccc(C(=O)CSc2nnc(NC(=O)C3CC(=O)N(c4cccc(OC)c4)C3)s2)cc1 (stereo not given) -4.45%
O=[N+]([O-])c1cc(S(=O)(=O)N2CCCC2)ccc1NN=C1CCCC1 -4.68%
N#CC1=C(N)N(c2ccccc2)C2=C(C(=O)CCC2)C1c1ccccc1 (stereo not given) -8.89%
O=C(Nc1cccc([N+](=O)[O-])c1)c1ccc2c(c1)OCO2 -1.46%
COc1ccc2c(c1)O[C@@H](c1ccc3c(c1)OCO3)[C@H](OC(=O)NCc1ccco1)C2=O -11.6%
COc1ccc(Cc2nnc(N/N=C/c3ccccc3O)[nH]c2=O)cc1OC -16.1%
Cc1cc(C)n(CC(O)CN(c2ccccc2)S(=O)(=O)c2ccc3ccccc3c2)n1 (stereo not given) -6.52%
COc1ccc(/C=N/NC(=O)c2ccc(Cl)cc2)cc1COC(C)=O -5.1%
Cc1ccc(-c2noc(-c3ccccc3C(=O)NCC3CCCO3)n2)cc1 (stereo not given) -6.63%
CCOC(=O)C1=C(C)NC(=S)NC1c1cccs1 (stereo not given) -5.68%
Cc1ccsc1C(=O)N/N=C/c1ccc([N+](=O)[O-])cc1 -12.4%
COc1cc(/C=C/C(=O)O)cc(S(=O)(=O)Nc2ccccc2SC)c1OC -7.12%
COc1ccc(OC)c(-c2c(=O)n(OCc3ccccc3Br)c3ccccc3[n+]2[O-])c1 -7.2%
CCOc1ccc(NC(=O)COc2ccc(C(=O)NC3CCCc4ccccc43)cc2OC)cc1 (stereo not given) -12.8%
Cc1ccc(Cc2c(C)nc3nc(SCC(=O)NCCN4CCOCC4)nn3c2C)cc1 -11.4%
O=c1cc(O)nc(SCc2ccccc2Cl)[nH]1 -21.6%
COc1cccc(N(CC(=O)N2CCc3ccccc3C2)S(C)(=O)=O)c1 -5.24%
COc1ccc2[nH]cc(CCNc3ncnc4ccc(-c5ccccc5CN(C)C)cc34)c2c1 -13.3%
CC(C)(C)C(=O)NC(NC(=S)Nc1ccc(S(N)(=O)=O)cc1)C(Cl)(Cl)Cl (stereo not given) -0.407%
COc1ccc(CC(=O)Nc2ccc(C(=O)NC(C)(C)C)cc2)cc1 -10.9%
COc1ccc(NC(=S)N2CCCC(CO)C2)c(OC)c1 (stereo not given) -2.74%
C[C@H]1Cc2c(-c3ccccc3)nc3c(c2CO1)CN(C(=O)C1CC1)CC3 -5.41%
CC1=C2[C@@H](O)[C@H]([C@@H](C)C(=O)NCCC(C)C)CC[C@@]2(C)C=CC1=O -7.81%
Cc1ccc(S(=O)(=O)Nc2ccc3ncccc3c2)cc1 -6.64%
O=C(c1cc(-c2ccc(O)cc2)on1)N1CCCc2ccccc21 -28%
Cc1cc(C(F)(F)F)n2ncc(-c3ccccc3)c2n1 -0.556%
COc1ccc(Cn2c(-c3ccc(Cl)cc3)c[n+]3ccccc23)cc1 1.07%
Cn1nnc2cc(C(=O)NCCC3=CCCCC3)ccc21 -28.7%
Cc1ccc(SCC(=O)Nc2ccc3c(c2)OCCO3)cc1 -4%
CCCCCCCC[C@@H](O)/C=C/C=C/C=C\[C@@H](O)CCCC(=O)O -0.184%
Cc1cc(OCCCC(=O)NCCN2C(=O)S/C(=C\c3cccnc3)C2=O)ccc1Cl -5.63%
COC(C(=O)Nc1ccc(C(C)=O)cc1)c1ccccc1 (stereo not given) -9.31%
COCCCN(C(=S)Nc1c(C)cc(C)cc1C)C(C)c1ccncc1 (stereo not given) -0.352%
COCCNC(=O)c1ccc(N2CCC3(CC2)OCCO3)c([N+](=O)[O-])c1 -17.4%
CCN(CC)S(=O)(=O)c1cccc(C(=O)Nc2ccccc2)c1 0.0347%
S=C(Nc1cccc(Cl)c1)Nc1ccc2cn[nH]c2c1 -14.3%
COc1ccc(CNC(=O)CCCn2nc(C)c([N+](=O)[O-])c2C)cc1 -13.5%
CCC(C(=O)OCC(=O)Nc1ccc(C(=O)Nc2ccc(OC)cc2)cc1)c1ccccc1 (stereo not given) -12.4%
Cc1ncn(C23CC4CC(CC(O)(C4)C2)C3)n1 -6.48%
CCCc1cc(=O)[nH]c(SCC(=O)OCc2ccccc2)n1 -12.3%

Potency, active:
Cc1ccc(/C=C(\C#N)C(=O)Nc2cccc3ncccc23)o1 39.8 µM
Cc1ccc(/C=N\n2c(-c3ccccc3)n[nH]c2=S)s1 11.2 µM
CC(C)Oc1ccc(CCc2n[nH]c(=S)n2Cc2ccccc2)cc1 10 µM
c1ccc(CSc2nnc(-c3ccco3)c(-c3ccco3)n2)cc1 4.47 µM
COC(=O)c1cccc(NC(=O)CSc2nc(C)cc(=O)[nH]2)c1 20 µM
CC1CCCCN1CC(=O)NCc1ccc2c(c1)OCO2 (stereo not given) 8.91 µM
c1ccc(Nc2n[nH]nc2-c2ccccc2)cc1 14.1 µM
CC1CCCN(C(=O)c2ccc3c(c2)C(=O)N(CCC2=CCCCC2)C3=O)C1 (stereo not given) 0.891 µM
CC(Cc1cccs1)NC(=O)c1cccc(Cl)c1 (stereo not given) 7.94 µM
CC(C)CNC(=O)COC(=O)/C=C/c1ccccc1[N+](=O)[O-] 28.2 µM
O=C(NC1CCCCC1)c1ccc(CNc2c(N3CCOCC3)c(=O)c2=O)cc1 14.1 µM
Cn1c(=NC(=O)CSCC(=O)N2CCCCC2)sc2ccccc21 22.4 µM
N#C/C(=C/c1cccc([N+](=O)[O-])c1)c1nnc2n1CCCCC2 20 µM
CCn1c(CNc2ccc(OC)cc2)nnc1SCC(=O)c1ccc(OC)cc1 14.1 µM
COc1ccccc1-c1cc(C(=O)N2CCCCC2)no1 3.55 µM
O=C1c2ccccc2C(O)N1Cc1ccccc1Cl (stereo not given) 12.6 µM
c1ccc(-c2nnc3n2NC(c2ccc4c(c2)OCO4)S3)cc1 (stereo not given) 14.1 µM
CCc1c(C)[nH]c(=S)c(C#N)c1C 35.5 µM
CCCCNC(=O)CSc1nc2ccc(NC(=O)CSc3nnc(N)s3)cc2s1 5.01 µM
